# Source: paper PMC4552634, “A New Set of Chemical Starting Points with Plasmodium falciparum Transmission-Blocking Potential for Antimalarial Drug Discovery” (PLoS ONE, 2015)
# Out of some 13,000 compounds screened, about 3,200 (25%) showed an effect of 50% or more. The list shows a part of the results.
# Tested on: P. falciparum stage V gametocytes
# Parameters: BacTiter-Glo ATP luminescence viability of purified stage V gametocytes in 384-well plates, per cent inhibition versus DMSO
# Conditions: 48 h, 5 µM; inhibitor
row,Structure (SMILES),% Inhibition
1,COc1cc2c(cc1N1CC(C)NC(C)C1)N(C(=O)c1ccc(-c3ccc(-c4ncc[nH]4)cc3C)cc1)CC2 (stereo not shown) [TCMDC-141160],13.02%
2,O=C(Nc1ccccc1)Nc1cccc(-c2cc(CNCCc3ccccc3)sc2-c2ccncc2)c1 [TCMDC-135632],-27.66%
3,COC(=O)c1cccc(CNCc2ccc(-c3ccc(-c4nc5cccc(C)c5[nH]4)cc3)cc2)c1.O=C(O)C(F)(F)F [TCMDC-132957],77.27%
4,O=C(Nc1ccc(-c2nc3ccccc3[nH]2)cc1)C1CCCN(C2CCC2)C1 (stereo not drawn) [TCMDC-124687],-67.58%
5,CN(C)CCCOc1ccc(CN2CCC(c3c[nH]c4ccc(NCC5CCCCC5)cc34)CC2)cc1 [TCMDC-140737],96.97%
6,COCCN1CCC(C(=O)NCC(C)(C)c2nc(-c3ccc(Br)c(O)c3)c(-c3ccncc3)[nH]2)CC1 [TCMDC-140792],8.912%
7,CCCN(CCCCCCNCCc1ccc(Cl)cc1)CCc1ccc(O)c(O)c1 [TCMDC-131274],104.4%
8,Cc1c(-c2cccc(CNCCc3ccc(Cl)cc3)c2)cnc(N)c1C [TCMDC-138274],9.871%
9,COc1ccc(CNC(=O)c2cnc3c(O)cccc3c2Nc2cccc(NC(=O)c3ccc(Cl)c([N+](=O)[O-])c3)c2)cc1.O=C(O)C(F)(F)F [TCMDC-139609],35.62%
10,Cc1[nH]c(C)c(-c2ccc(CCc3ccc(F)cc3F)cc2)c(=O)c1Br [TCMDC-135461],65.46%
11,Clc1ccc2c(NCc3ccc4c(c3)OCO4)ccnc2c1 [TCMDC-125106],-11.41%
12,c1ccc2c(CNCCCCCCNCc3c(OCC4CC4)ccc4ccccc34)c(OCC3CC3)ccc2c1 [TCMDC-137839],118.2%
13,CN1CCN(c2cc(NC(=O)Nc3ccc(-c4ccncc4)c(Cl)c3)ccc2Br)CC1 [TCMDC-139221],36.17%
14,Cc1cc(C(F)(F)F)n2nc(C3CCN(Cc4cc(C)c(O)c(C)c4)C3)cc2n1 (stereo not shown) [TCMDC-124827],92.15%
15,Cc1cc(C)c(CON2C(N)=NC(N)=NC2(C)C)cc1C [TCMDC-131652],-5.978%
16,COc1ccc(NC(=O)[C@H](CC(C)C)Nc2cc(C)nc(NCCc3ccccc3)n2)cc1 [TCMDC-134778],31.74%
17,Cc1ccc(CNC(=O)c2ccc(CN3CCCN(Cc4ccsc4)CC3)cc2)cc1 [TCMDC-136451],11.88%
18,CCCCn1c(=N)c(C(=O)NCc2cccnc2)cc2c(=O)n3cccc(C)c3nc21 [TCMDC-124382],12.6%
19,O=C(/C=C/c1ccc(Cl)c(Cl)c1)NC1CCC(CN2CCC(c3c[nH]c4ccccc34)C(O)C2)CC1 (stereo not drawn) [TCMDC-139645],-15.82%
20,O=C(Nc1ccc(Cn2ncc(N3CCCNCC3)c(Cl)c2=O)cc1)Nc1cc(C(F)(F)F)cc(C(F)(F)F)c1 [TCMDC-133327],-39.39%
21,Cc1cc(-c2nc3ccc(CN4CCN(C)CC4)cc3[nH]2)nn1Cc1cc(Cl)ccc1OCc1ccccc1 [TCMDC-136883],19.79%
22,CN1CCC(c2cc3c(cc2Br)CCN3C(=O)Nc2ccc(-c3ccncc3)c(Cl)c2)CC1 [TCMDC-139228],3.26%
23,CCCc1ccc(C(=O)N2C(c3nccs3)C(C(N)=O)CC2(CC(C)C)C(=O)O)cc1 (stereo not shown) [TCMDC-138717],-10.33%

row,Structure (SMILES),% Inhibition
1,Cc1cc(C(=O)OCC(=O)Nc2c(C)n(C)n(-c3ccccc3)c2=O)c(C)n1-c1ccc(F)cc1 [TCMDC-123794],-8.44%
2,Cc1noc(-c2ccccc2)c1NC(=O)N1CCN(CCCCCCNC(=O)/C=C/c2ccc(Cl)c(Cl)c2)CC1 [TCMDC-135892],75.05%
3,CCCCNC(=O)[C@H](Cc1ccccc1)NC(=O)c1ccc(O)c(-c2ccc(Cl)c(Cl)c2)c1 [TCMDC-140840],16.49%
4,COc1ccc(CN2CCC2=O)c(OC)c1 [TCMDC-132118],45.15%
5,Cc1cccc(C(=O)N2CCN(Cc3cccc(NC(=O)c4ccco4)c3)CC2)c1 [TCMDC-136323],80.03%
6,Cc1nc2ccc3ccc(CNc4ccc5c(c4)CN([C@H](CCC(=O)O)C(=O)O)C5=O)cc3c2c(=O)[nH]1 [TCMDC-138033],21.85%
7,CC(C)COc1ccc(Cl)cc1Cc1ccc(-c2nc3ccc(C(F)(F)F)cc3[nH]2)o1 [TCMDC-136563],61.92%
8,CCC(C)(C)c1ccc2nc(N)nc(N)c2c1C [TCMDC-137829],-16.15%
9,Cc1ccc(NC(C)C(=O)Nc2ccc(C#N)cc2)cc1S(=O)(=O)N1CCCCC1 (stereo not shown) [TCMDC-124508],-17.26%
10,Cc1nc2ccc3ccc(CNc4ccc(C(=O)N[C@@H](CCC(=O)O)C(=O)O)cc4)cc3c2c(=O)[nH]1 [TCMDC-137629],7.462%
11,COc1ccc(CNC(=O)NC2CCN(c3ccnc(Nc4ccc(F)cc4)n3)CC2)cc1 [TCMDC-133631],1.923%
12,O=C(Nc1ccsc1)Nc1cccc(-c2ccc(-c3nc4ccc(C(F)(F)F)cc4[nH]3)cc2)c1 [TCMDC-133210],-6.282%
13,COCC(=O)N(Cc1ccccc1-c1ccc(CNCCc2ccccc2)cc1)C1CCN(Cc2ccccc2)CC1 [TCMDC-140534],105.6%
14,O=C(NCCCCN1CCC2c3cccc(O)c3CCC21)c1ccc(-c2ccccc2)cc1 (stereo not shown) [TCMDC-139086],3.232%
15,CCN(CC)CC(O)Cc1c2ccc([N+](=O)[O-])cc2nc2cc(OC)c(OC)cc12 (stereo not shown) [TCMDC-138126],37.45%
16,Cc1nnsc1C(=O)Nc1cccc(-c2ccc(-c3nc4ccc(C(F)(F)F)cc4[nH]3)cc2)c1 [TCMDC-137088],70.24%
17,COCCOc1cccc(CN2CCC(c3cc4nc(C)cc(C(F)(F)F)n4n3)C2)c1 (stereo not shown) [TCMDC-134506],-5.307%
18,Clc1ccc(Sc2cncnc2N2CCOCC2)cc1 [TCMDC-137279],19.11%
19,Nc1cccc(CNCc2cccc(-c3cccc(-c4nc5ccccc5[nH]4)c3)c2)c1 [TCMDC-132942],-10.95%
20,Cn1cnc(CCNC(=O)c2cccc(-c3ccc(-c4nc5cc(F)ccc5[nH]4)cc3)c2)c1 [TCMDC-132492],7.487%
21,COc1cccc(C2CCN(CCN3CCC(NC(=O)c4ccc(-c5ccc(C#N)cc5)cc4)CC3)CC2)c1 [TCMDC-138860],-1.987%
22,Brc1ccc(Nc2ccnc3cc(-c4nccs4)ccc23)cc1Oc1ccnc2cc(-c3nccs3)ccc12 [TCMDC-138299],0.7997%
23,O=C(Nc1ccc2c(c1)CCC2)c1nc(N2CCN(c3ccncc3)CC2)ccc1Cl [TCMDC-135105],30.18%

row,Structure (SMILES),% Inhibition
1,CC(C)(C)c1ccc(OC(=O)c2ccc(NC(=O)N[C@@H](Cc3ccc(O)cc3)C(=O)NC3CCN(Cc4ccc(O)cc4)C3)cc2)cc1 (stereo partly shown) [TCMDC-135359],23.01%
2,COc1ccc(CN(C)CCCOc2ccc(NC(=O)c3cccc4c(=O)c5cccc(F)c5[nH]c34)cc2)cc1OC [TCMDC-131846],60.98%
3,COc1cc(Cc2cnc(N)nc2N)cc(OC)c1OCCNC(=O)[C@@H](N)CCC(=O)O [TCMDC-137685],-2.761%
4,COc1ccc2nccc([C@@H](O)CN3CCC(NCc4ccc5c(c4)NC(=O)CS5)CC3)c2n1 [TCMDC-141173],12.99%
5,Nc1cccc(C=CC(=O)Nc2ccnc3ccccc23)c1 [TCMDC-139290],5.125%
6,CCCCCCCNCCNc1cc(C)nc2ccccc12 [TCMDC-137556],91.75%
7,CCNc1cc(C(=O)N[C@@H](Cc2ccccc2)[C@H](O)CNC23CCC(CC2)C3)cc(N2CCCCS2(=O)=O)c1 [TCMDC-135371],58.44%
8,COc1cccc2c(C)cc(NCc3ccc(Cl)cc3)nc12 [TCMDC-125774],-17.6%
9,Cc1cnc(Nc2cccc(CCN3CCOCC3)c2)nc1NC(C)C [TCMDC-133533],57.17%
10,COc1ccc(Cl)cc1NC(=O)Nc1ccc2c(c1)CCN(C1CCC1)CC2 [TCMDC-136006],9.191%
11,CC(C)n1ncc2c(C(=O)N3CCCC4CCCCC43)cc(C3CC3)nc21 (stereo not shown) [TCMDC-125305],-1.205%
12,CC(C)NCc1ccc(-c2cccc(NC(=O)c3ccc(Cl)cc3)c2)cc1 [TCMDC-132629],-59.93%
13,O=C(Nc1ccc(Cl)c(Cl)c1)N(Cc1ccccc1Br)C1CCNCC1 [TCMDC-141401],32.46%
14,N#Cc1cccc(NC(=O)Nc2cccc(-c3ccc(-c4nc5ccc(C(F)(F)F)cc5[nH]4)cc3)c2)c1 [TCMDC-133191],-49.97%
15,Cc1cccc2nc(-c3ccc(-c4ccc(CN5CCC(C(N)=O)CC5)cc4)cc3)[nH]c12.O=C(O)C(F)(F)F [TCMDC-132688],10.12%
16,CC(=O)N(Cc1ccccc1-c1cccc(CNCCc2ccccc2)c1)C1CCN(Cc2ccccc2)CC1 [TCMDC-140524],45.75%
17,N#Cc1cccc(-c2nc(NCc3cccc(C(F)(F)F)c3)nn2-c2cccc(C(F)(F)F)c2)c1 [TCMDC-133548],-85.5%
18,Cc1cc(NCCc2ccc(O)cc2)nc(NCC(c2ccccc2)c2ccccc2)n1 [TCMDC-138305],99.17%
19,Cc1ncccc1C(=O)Nc1cccc(-c2cccc(-c3nc4c(C)cccc4[nH]3)c2)c1 [TCMDC-136861],-23.88%
20,CN1CCN(CC(=O)Nc2cccc(-c3cccc(-c4nc5ccccc5[nH]4)c3)c2)CC1 [TCMDC-136972],82.82%
21,CC(C)NCc1ccc(-c2ccc(NC(=O)c3ccc(Cl)cc3)cc2)cc1 [TCMDC-132586],47.91%
